This is part of a sample that, as a whole, favours compounds with a hit. Of some 83,000 tested, about 20% had one in any assay.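 Assay: single dose, 48 h. Readout: percent growth (0 = no net growth; negative = cell death). Active: <10.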 Calls of active or inactive are those of the source.
Legend:
Experiment in all cases: NCI-60 one-dose screen, 48 h (100 = growth as untreated, 0 = no growth, -100 = all killed)
Conditions in all cases: 10 µM unless noted
SR leukemia = tested on: SR leukemia
RPMI-8226 leukemia = tested on: RPMI-8226 leukemia
OVCAR-8 ovarian = tested on: OVCAR-8 ovarian
OVCAR-5 ovarian = tested on: OVCAR-5 ovarian
OVCAR-4 ovarian = tested on: OVCAR-4 ovarian
SK-OV-3 ovarian = tested on: SK-OV-3 ovarian
IGROV1 ovarian = tested on: IGROV1 ovarian
OVCAR-3 ovarian = tested on: OVCAR-3 ovarian
HS 578T breast = tested on: HS 578T breast
NCI/ADR-RES ovarian = tested on: NCI/ADR-RES ovarian
T-47D breast = tested on: T-47D breast
BT-549 breast = tested on: BT-549 breast
MDA-MB-435 melanoma = tested on: MDA-MB-435 melanoma
SW-620 colon = tested on: SW-620 colon
MCF7 breast = tested on: MCF7 breast
HCT-116 colon = tested on: HCT-116 colon
HCC-2998 colon = tested on: HCC-2998 colon
KM12 colon = tested on: KM12 colon

Measured: growth

Nc1ncnc2c1c(-c1ccc(Oc3ccccc3)cc1)nn2CC1SSCC1O (stereo not drawn)
inactive: RPMI-8226 leukemia 38% | OVCAR-8 ovarian 67.7% | OVCAR-5 ovarian 81.4% | OVCAR-4 ovarian 67.4% | SK-OV-3 ovarian 44.3% | IGROV1 ovarian 15.6% | OVCAR-3 ovarian 11.9% | HS 578T breast 66.7% | NCI/ADR-RES ovarian 77.5% | BT-549 breast 82% | SW-620 colon 78.7% | MCF7 breast 16% | HCT-116 colon 43.8% | HCC-2998 colon 80.4%
active: SR leukemia -16.2% | T-47D breast 7.22% | MDA-MB-435 melanoma -0.185%

CC(C)c1ccc(-n2c(=S)[nH]c3sc4c(c3c2=O)CCC(=O)C4)cc1
inactive: SR leukemia 50% | RPMI-8226 leukemia 15.9% | OVCAR-8 ovarian 49.9% | OVCAR-5 ovarian 68.2% | OVCAR-4 ovarian 46.5% | SK-OV-3 ovarian 84.3% | IGROV1 ovarian 63.1% | OVCAR-3 ovarian 53% | HS 578T breast 32.4% | NCI/ADR-RES ovarian 44% | T-47D breast 11.7% | BT-549 breast 26.3% | MDA-MB-435 melanoma 91.8% | SW-620 colon 48.5% | MCF7 breast 85.4% | HCT-116 colon 53.5% | HCC-2998 colon 40.1%

COc1ccc2c(c1)c(-c1nonc1-c1cn(C)c3ccc(OC)cc13)cn2C
inactive: SR leukemia 16.5% | RPMI-8226 leukemia 39.9% | OVCAR-8 ovarian 52.9% | OVCAR-5 ovarian 56.2% | OVCAR-4 ovarian 62% | SK-OV-3 ovarian 48.2% | IGROV1 ovarian 46.5% | OVCAR-3 ovarian 11.4% | HS 578T breast 34.4% | NCI/ADR-RES ovarian 22.3% | T-47D breast 38.6% | BT-549 breast 45.7% | SW-620 colon 16.3% | MCF7 breast 20.7% | HCT-116 colon 19.2% | HCC-2998 colon 65.7% | KM12 colon 25.8%
active: MDA-MB-435 melanoma -25.4%

COc1ccc(C/C(C)=C(\c2ccc(O)cc2)c2ccc(OCCN3CCCC3)cc2)cc1
inactive: SR leukemia 82.4% | RPMI-8226 leukemia 105% | OVCAR-8 ovarian 103% | OVCAR-5 ovarian 99.1% | OVCAR-4 ovarian 104% | SK-OV-3 ovarian 100% | IGROV1 ovarian 103% | OVCAR-3 ovarian 108% | HS 578T breast 101% | NCI/ADR-RES ovarian 104% | T-47D breast 73.3% | BT-549 breast 110% | MDA-MB-435 melanoma 103% | SW-620 colon 104% | MCF7 breast 63.3% | HCT-116 colon 93.8% | HCC-2998 colon 104%

CC(=O)c1cc(-c2ccccc2N)n(-c2ccc3c(c2)OCO3)c1C
active: OVCAR-3 ovarian 5.55% | BT-549 breast 1.13% | MDA-MB-435 melanoma -43.6% | HCT-116 colon 6.22% | KM12 colon 5.16%
inactive: SR leukemia 14% | RPMI-8226 leukemia 19.8% | OVCAR-8 ovarian 18.7% | OVCAR-5 ovarian 30% | OVCAR-4 ovarian 48.3% | SK-OV-3 ovarian 33.7% | IGROV1 ovarian 22% | HS 578T breast 32.6% | NCI/ADR-RES ovarian 13.1% | T-47D breast 71% | SW-620 colon 29.2% | MCF7 breast 14.8% | HCC-2998 colon 15.8%

O=C1CC2C=CCN2C=C1NC(=O)C1CCCCC1 (stereo not drawn)
inactive: SR leukemia 103% | RPMI-8226 leukemia 107% | OVCAR-8 ovarian 109% | OVCAR-5 ovarian 102% | OVCAR-4 ovarian 105% | SK-OV-3 ovarian 111% | IGROV1 ovarian 105% | OVCAR-3 ovarian 98.9% | HS 578T breast 105% | NCI/ADR-RES ovarian 98.5% | T-47D breast 84% | BT-549 breast 117% | MDA-MB-435 melanoma 102% | SW-620 colon 107% | MCF7 breast 92.3% | HCT-116 colon 94.8% | HCC-2998 colon 88.3% | KM12 colon 96.1%

CCCCCCCCn1ccc2cc(NC(=O)Cn3cc(CN4CCC(C)CC4)nn3)ccc21
inactive: OVCAR-8 ovarian 32.8% | OVCAR-5 ovarian 76.7% | OVCAR-4 ovarian 63% | SK-OV-3 ovarian 79.1% | IGROV1 ovarian 39.6% | OVCAR-3 ovarian 14.7% | HS 578T breast 59.2% | NCI/ADR-RES ovarian 63.1% | BT-549 breast 78.1%
active: SR leukemia -0.808% | RPMI-8226 leukemia -40.9% | T-47D breast 6.9% | MDA-MB-435 melanoma -75.6% | SW-620 colon -72.1% | MCF7 breast 4.43% | HCT-116 colon -18.6% | HCC-2998 colon -78.8% | KM12 colon 4.72%

COc1ccc2c(c1)c(-c1nc(-c3cn(C)c4ncccc34)cs1)cn2CCO
inactive: SR leukemia 58.2% | RPMI-8226 leukemia 50.5% | OVCAR-8 ovarian 73% | OVCAR-5 ovarian 76% | OVCAR-4 ovarian 45.5% | SK-OV-3 ovarian 89.8% | IGROV1 ovarian 85.2% | OVCAR-3 ovarian 99.1% | HS 578T breast 80.9% | NCI/ADR-RES ovarian 90% | T-47D breast 10.1% | BT-549 breast 76.9% | MDA-MB-435 melanoma 86.5% | SW-620 colon 93.6% | MCF7 breast 12% | HCT-116 colon 74.2% | HCC-2998 colon 95.1% | KM12 colon 49.5%

O=C(O)C1CN(c2cccc(Cl)c2)N(c2cccc(Cl)c2)C1=O (stereo not drawn)
inactive: SR leukemia 85% | RPMI-8226 leukemia 107% | OVCAR-8 ovarian 93.2% | OVCAR-5 ovarian 75.3% | OVCAR-4 ovarian 96% | SK-OV-3 ovarian 88.9% | IGROV1 ovarian 89.8% | OVCAR-3 ovarian 87.1% | HS 578T breast 91% | NCI/ADR-RES ovarian 93.9% | T-47D breast 88.9% | BT-549 breast 101% | MDA-MB-435 melanoma 94.2% | SW-620 colon 97.8% | MCF7 breast 91.8% | HCT-116 colon 97.4% | HCC-2998 colon 103% | KM12 colon 81.3%

Cc1cc2nc(-c3c(-c4ccc(F)cc4)nc4sccn34)[nH]c2cc1C
inactive: SR leukemia 83.2% | RPMI-8226 leukemia 87.9% | OVCAR-8 ovarian 96% | OVCAR-5 ovarian 111% | OVCAR-4 ovarian 94.7% | SK-OV-3 ovarian 94.9% | IGROV1 ovarian 95.9% | OVCAR-3 ovarian 102% | HS 578T breast 103% | NCI/ADR-RES ovarian 91.6% | T-47D breast 85.7% | BT-549 breast 109% | MDA-MB-435 melanoma 103% | SW-620 colon 108% | MCF7 breast 91.6% | HCT-116 colon 103% | HCC-2998 colon 106% | KM12 colon 96.7%

C=CC(=O)N1CCN(c2ccc3cccc(NC(=O)c4cnc(C)cn4)c3n2)CC1
active: SR leukemia 9.43% | IGROV1 ovarian 9.7%
inactive: RPMI-8226 leukemia 43.3% | OVCAR-8 ovarian 27.2% | OVCAR-5 ovarian 71.5% | OVCAR-4 ovarian 43.7% | SK-OV-3 ovarian 11.1% | OVCAR-3 ovarian 43.5% | HS 578T breast 34.3% | NCI/ADR-RES ovarian 30.9% | T-47D breast 28.2% | BT-549 breast 34.3% | MDA-MB-435 melanoma 33.1% | SW-620 colon 48.7% | MCF7 breast 48.2% | HCT-116 colon 27.4% | HCC-2998 colon 72.4% | KM12 colon 23%

O=c1[nH]cnc2c1C(c1ccc(Br)cc1)c1sc3c(F)cccc3c1O2 (stereo not drawn)
inactive: SR leukemia 54.7% | RPMI-8226 leukemia 60.4% | OVCAR-8 ovarian 95.3% | OVCAR-5 ovarian 90.7% | OVCAR-4 ovarian 94.9% | SK-OV-3 ovarian 117% | IGROV1 ovarian 84.4% | OVCAR-3 ovarian 107% | HS 578T breast 85.2% | NCI/ADR-RES ovarian 100% | T-47D breast 83.9% | BT-549 breast 99.1% | MDA-MB-435 melanoma 100% | SW-620 colon 90.6% | MCF7 breast 77.3% | HCT-116 colon 98.9% | HCC-2998 colon 111% | KM12 colon 88.8%

NC(=O)OCCn1cc(-c2nc(-c3c[nH]c4ncccc34)cs2)c2ccccc21
active: MDA-MB-435 melanoma -33.4% | SW-620 colon 8.68%
inactive: SR leukemia 24.2% | RPMI-8226 leukemia 24.9% | OVCAR-8 ovarian 41.6% | OVCAR-5 ovarian 58.2% | OVCAR-4 ovarian 71.7% | SK-OV-3 ovarian 41.6% | IGROV1 ovarian 41.3% | OVCAR-3 ovarian 27.9% | HS 578T breast 41.4% | NCI/ADR-RES ovarian 38.1% | T-47D breast 44.7% | BT-549 breast 32.8% | MCF7 breast 18.3% | HCT-116 colon 30.8% | HCC-2998 colon 71.7% | KM12 colon 23%

O=C1NC(=O)c2c1c1c3ccccc3[nH]c1c1oc3ccc(F)cc3c21
inactive: SR leukemia 31.5% | RPMI-8226 leukemia 74.5% | OVCAR-8 ovarian 91.6% | OVCAR-5 ovarian 84.1% | OVCAR-4 ovarian 57.8% | SK-OV-3 ovarian 84% | IGROV1 ovarian 21.1% | OVCAR-3 ovarian 83.1% | HS 578T breast 82.2% | NCI/ADR-RES ovarian 79.1% | T-47D breast 24.4% | BT-549 breast 71% | MDA-MB-435 melanoma 76% | SW-620 colon 64.6% | MCF7 breast 34% | HCT-116 colon 69% | HCC-2998 colon 65.6% | KM12 colon 45.9%

NC(=O)c1ccc(NC(=O)c2oc3ccccc3c2-c2cnn(-c3ccccc3)c2)cc1
inactive: SR leukemia 15.9% [50 µM] | RPMI-8226 leukemia 17.6% [50 µM] | OVCAR-8 ovarian 13.4% [50 µM] | SK-OV-3 ovarian 62.4% [50 µM] | IGROV1 ovarian 10.6% [50 µM] | T-47D breast 49.8% [50 µM] | BT-549 breast 22.2% [50 µM] | MDA-MB-435 melanoma 37.7% [50 µM] | SW-620 colon 12.8% [50 µM] | HCC-2998 colon 28.7% [50 µM] | KM12 colon 34.1% [50 µM]
active: OVCAR-5 ovarian -6.33% [50 µM] | OVCAR-4 ovarian -30.5% [50 µM] | OVCAR-3 ovarian 1.08% [50 µM] | HS 578T breast 5.15% [50 µM] | NCI/ADR-RES ovarian -3.84% [50 µM] | MCF7 breast -1.73% [50 µM] | HCT-116 colon 9.74% [50 µM]

COc1ccc2nc3ccccc3c(NCc3ccc(F)cc3)c2c1
active: SR leukemia -1.12% | RPMI-8226 leukemia -43% | IGROV1 ovarian 8.15% | MCF7 breast -27.7% | HCT-116 colon 8.89% | HCC-2998 colon -77.6%
inactive: OVCAR-8 ovarian 19.4% | OVCAR-5 ovarian 18.1% | OVCAR-4 ovarian 13.6% | SK-OV-3 ovarian 37.9% | OVCAR-3 ovarian 31.2% | HS 578T breast 26.1% | NCI/ADR-RES ovarian 15.1% | T-47D breast 36.5% | BT-549 breast 35% | MDA-MB-435 melanoma 23.9% | SW-620 colon 14.7% | KM12 colon 28.7%

CC1=C(C(=O)n2c3ccccc3c3ccccc32)C(c2cccc([N+](=O)[O-])c2)C(C(=O)n2c3ccccc3c3ccccc32)=C(C)N1
inactive: SR leukemia 68.5% | RPMI-8226 leukemia 93.4% | OVCAR-8 ovarian 99.4% | OVCAR-5 ovarian 99.2% | OVCAR-4 ovarian 103% | SK-OV-3 ovarian 97.7% | IGROV1 ovarian 98.4% | OVCAR-3 ovarian 100% | HS 578T breast 96.5% | NCI/ADR-RES ovarian 98.7% | T-47D breast 80.5% | BT-549 breast 102% | MDA-MB-435 melanoma 117% | SW-620 colon 100% | MCF7 breast 94.8% | HCT-116 colon 91.8% | HCC-2998 colon 102% | KM12 colon 94.8%
